The results in this text go back to PMC5540273 (PLoS ONE, 2017).
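Also: KINOMEscan kinase panel screen.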

The test system of this experiment is TSSK1B. The following applies: concentration: 1 μM,replicates: in singlicate; n = 1.
Regarding `CS(=O)(=O)Nc1ccc(-c2ccnc3[nH]ccc23)cc1` [GSK993273], the “%Inh” value was 17%. The value for `O=C(NCC1CC1)c1ccc(-c2cc(C(=O)NC3CC3)ccc2F)cc1` [GW810445] was 0%.

As for `Cc1cccc2c(-c3ccncc3)c(-c3ccc(F)cc3)nn12.Cl` [GW461487], the “%Inh” value is listed as 4%. On to `Cn1ccc2ncnc(Oc3ccc(NC(=O)Nc4cnn(C(C)(C)C)c4)c(Cl)c3)c21`, for which the “%Inh” value worked out at 0%. Under `Cn1cc(-c2cccc3c(N)c(C(N)=O)nnc23)cn1` stands 0%. Under `C[C@@H]1CCN(C(=O)N2CCCC2)C[C@@H]1N(C)c1ncnc2[nH]ccc12` stands 5%; under `Cl.Nc1n[nH]c2cc(-c3ccccn3)ccc12` [GSK2189892], 0%. The value for `Cl.c1ccc(Oc2ccc(Nc3ccnc4cc(-c5ccc(CN6CCNCC6)o5)ccc34)cc2)nc1` [GW567142] was 0%; that for `CCNCC(Cc1ccccc1)NC(=O)c1cc(Br)c(-c2ccnc3[nH]ccc23)s1.Cl.Cl` (stereo not shown) [GSK1383280] was 60%; that for `Cc1ccc(Nc2ccnc(Nc3ccc4c(c3)CS(=O)(=O)C4)n2)cc1O.Cl` [GW579362] was 1%.

As for `COc1cccc(C2=C(Nc3cccc(Cl)c3)C(=O)NC2=O)c1` [SB-341556], the “%Inh” value amounted to 16%. Under `CCN1CCN(CCCC(=O)Nc2n[nH]c3nc(-c4ccc(O)cc4)c(Br)cc23)CC1` [SB-731579] stands 0%; under `CSc1nccc(-c2c(-c3ccc(F)cc3)ncn2CCCN2CCOCC2)n1.Cl` [SB-217146], 0%. Consider `COc1cc2nccc(Nc3ccc(Oc4ccccc4)cc3)c2cc1OC.Cl` [GI261656], for which the “%Inh” value worked out at 0%. For the molecule `CS(=O)c1ccc(-c2coc3ccc(-c4n[nH]c(=O)o4)cc23)cc1` (stereo not shown), the “%Inh” value amounted to 0%. As to `Cn1ccc2ncnc(Oc3ccc(NC(=O)Nc4ccnc(C(F)(F)F)c4)c(Cl)c3)c21`, the “%Inh” value is 0%. In the case of `CN1CCN(CCCNc2nccc(-c3c(-c4ccc(F)cc4)nn4cc(C(N)=O)ccc34)n2)CC1` [GW622475], the “%Inh” value is on record as 18%. The value for `O=C(NOCC1CC1)c1cc(Br)c(F)c(F)c1Nc1ccc(I)cc1Cl` was 0%; that for `COc1cccc(CNC(=O)NC2CCN(c3ccnc(Nc4cc(OC)c(OC)c(OC)c4)n3)C2)c1` (stereo not shown) [GSK1379765] was 0%; that for `COc1cc(Nc2nccc(N3CCC(NC(=O)c4cccc(C#N)c4)C3)n2)cc(OC)c1OC` (stereo not shown) [GSK1379751] was 10%.

For the molecule `COC(=O)c1cccc(NC(=O)NC2CCN(c3ccnc(NCc4ccc(F)cc4)n3)CC2)c1` [GSK1379860], the “%Inh” value is given as 0%. The value for `Cn1ccc2ncnc(Oc3ccc(NC(=O)Nc4cc(C(C)(C)C)on4)c(Cl)c3)c21` was 0%; that for `O=C1NCCc2[nH]c(-c3ccncc3)cc21` was 0%. As for `Nc1nccc(-c2ccc3c(N)n[nH]c3c2)n1` [GSK1034945], the “%Inh” value is 0%. Under `CC(=O)Nc1ccc(-c2cc3ncnc(SCC(=O)O)c3s2)cc1` stands 21%; under `NC(=O)c1ccc(-c2cc3ncnc(SCC(=O)O)c3s2)cc1`, 0%. Consider `Cc1cccc(-c2nc(Nc3ccncc3)c3sccc3n2)n1` [GW869641], for which the “%Inh” value stood at 0%. For `Cn1ccc2ncnc(Oc3ccc(NC(=O)Nc4cncc(C(F)(F)F)c4)c(Cl)c3)c21`, the “%Inh” value is recorded as 0%. The value for `OCCn1cc(-c2cnc3nnn(Cc4ccc5ncccc5c4)c3n2)cn1` was 0%. Under `C[C@@H]1CNc2c(sc3ccc4nc(-c5ccc(O)cc5)ccc4c23)C(=O)N1` stands 0%; under `FC(F)(F)c1cc(Br)cc(Nc2nccc(-c3cnn4ncccc34)n2)c1` [GW810578], 5%; under `NC(=O)Nc1sc(-c2ccc(F)cc2)cc1C(N)=O` [GW789449], 0%. Under `c1ccc(Oc2ccc(Nc3ccnc4ccc(-c5ccccn5)cc34)cc2)cc1` [GW407034] stands 27%; under `CCn1c(-c2nonc2N)nc2cncc(CNC3CCNCC3)c21.Cl` [SB-747651], 55%; under `CN(c1ccccc1CNc1nc(Nc2ccc3c(c2)CC(=O)N3)ncc1C(F)(F)F)S(C)(=O)=O`, 12%. `Cc1ccc(C(=O)Nc2ccc(Oc3ccc4nc(NC(=O)C5CC5)cn4c3)c(F)c2)c(=O)n1-c1ccccc1`: the “%Inh” value is reported as 12%. The value for `C[C@@H](Oc1cc(-n2cnc3ccc(-c4ccncc4)cc32)sc1C(N)=O)c1ccccc1Cl` [GSK483724] was 29%.
